KDM4E inh: qHTS Assay for Inhibitors of Human Jumonji Domain Containing 2E (JMJD2E); Lysine-specific demethylase 4E (Homo sapiens), B2RXH2; JMJD2E catalytic domain, FDH-coupled NADH fluorescence (FDH is formaldehyde dehydrogenase); Potency, µM (top dose mostly 57.1 µM), without a hit: at the top dose activity change, negative = inhibition, actives largely listed as inhibitors; 1.6% of 230,000 active; active means well fitted inhibition curve with a large enough effect, not every such curve was filed as active; inconclusive means small, poorly fitted or top-dose-only effect, or another doubt; inactive means no such curve, though single readings can be large or run the other way;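 further: potency means the concentration at half of the fitted maximal effect; 0% = wells with enzyme and -100% = buffer wells without enzyme; nearly all actives have a fitted effect of over 50% in size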
Target sequence (B2RXH2 1-337 limits assumed): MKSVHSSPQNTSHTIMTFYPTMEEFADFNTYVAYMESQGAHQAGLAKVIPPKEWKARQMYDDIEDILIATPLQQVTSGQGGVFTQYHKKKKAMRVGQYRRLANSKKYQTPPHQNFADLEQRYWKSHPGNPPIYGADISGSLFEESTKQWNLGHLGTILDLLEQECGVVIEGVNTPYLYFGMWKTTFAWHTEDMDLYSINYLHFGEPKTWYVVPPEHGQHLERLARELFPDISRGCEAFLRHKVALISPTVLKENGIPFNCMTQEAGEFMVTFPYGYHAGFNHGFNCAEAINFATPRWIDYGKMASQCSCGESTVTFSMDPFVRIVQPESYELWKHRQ
Sfp inh: qHTS Assay for Inhibitors of Bacillus subtilis Sfp phosphopantetheinyl transferase (PPTase). 4'-phosphopantetheinyl transferase ffp (Bacillus subtilis), Q9F4F7. AID 1490, 2009. Potency, µM, for inactives: largest response in the series, negative = inhibition, hits mostly inhibitors. Biochemical Sfp PPTase activity, qHTS. 3.5% of 310,000 active;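 further: the enzyme is Sfp with the accession as filed and its product quenches rhodamine fluorescence; potency means the concentration at half of the fitted maximal effect; 0% = enzyme reaction without inhibitor and -100% = no enzyme wells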
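Compounds were incubated with enzyme (final 15 nM) for 15 min at room temperature before substrate addition started the reaction. Fluorescence at 525 nm excitation, 598 nm emission was recorded immediately and after 30 minutes.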
Lamin A splicing: qHTS Assay for Modulators of Lamin A Splicing. HeLa LMNA splicing GFP/RFP minigene ratio, 48 h. Potency, µM (doses to about 46.1 µM), inactives show at the top dose ratio change, negative = inhibition, most hits filed as inhibitors. 0.01% of 200,000 active. AID 1487, 2009; active means well fitted inhibition curve with a large enough effect in the signal ratio, with a control signal flat, not every such curve was filed as active; inconclusive means small, poorly fitted or top-dose-only effect, or effect the other way, or a change in a side signal; the % refers to the signal ratio; further: potency means the concentration at half of the fitted maximal effect; on the % scale 0 is the no-effect control and ±100 the full control effect
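S3 HeLa cells stably expressing lamin A-EGFP splicing minigene plus DsRed2, 600 cells/well, 48 h compound exposure at 37C. Laser-scanning cytometry; analysed as GFP (500-530 nm)/RFP (575-640 nm) total intensity ratio; 0.5% DMSO vehicle.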
G9a block: qHTS Assay for Inhibitors of Histone Lysine Methyltransferase G9a | Histone-lysine N-methyltransferase EHMT2 (Homo sapiens), Q96KQ7 | Potency, µM (series often up to 102 µM), inactives show top-dose activity, negative = inhibition, actives largely listed as inhibitors | G9a H3K9 monomethylation, AlphaScreen, 2 h | AID 504332, 2011 | 8.8% of 350,000 active; further: potency means the concentration at half of the fitted maximal effect; on the % scale 0 is the no-effect control and ±100 the full control effect; nearly all actives have a fitted effect of over 75% in size
Target sequence (Q96KQ7 913-1193 limits assumed): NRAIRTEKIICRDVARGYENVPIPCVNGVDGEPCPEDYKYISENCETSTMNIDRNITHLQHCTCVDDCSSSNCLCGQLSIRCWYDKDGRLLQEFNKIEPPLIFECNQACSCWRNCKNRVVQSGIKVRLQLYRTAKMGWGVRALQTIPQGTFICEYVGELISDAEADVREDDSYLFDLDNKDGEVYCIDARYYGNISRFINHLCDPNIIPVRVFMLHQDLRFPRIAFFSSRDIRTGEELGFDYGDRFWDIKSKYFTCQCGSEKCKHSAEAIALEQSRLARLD
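Compounds were preincubated with 20 nM G9a for 15 min, after which biotinylated H3K9 peptide (500 nM) and SAM (20 uM) started a 2 h room-temperature reaction. Monomethylated product was quantified by antibody-based AlphaScreen chemiluminescence.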
miR-21 act: qHTS Assay for Modulators of miRNAs and/orActivators of miR-21 | HeLa miR-21 FLuc reporter, luciferase, 48 h | 340,000 tested, under 10 active | Potency, µM (top dose mostly 38.3 µM), for inactives: top-dose activity change, positive = activation, hits mostly activators;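 further: % of control where 0% means no effect; miR-21 action dims this reporter so a rising signal means less miR-21 action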
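HeLa cells endogenously expressing miR-21, stably carrying CMV-driven firefly luciferase with a downstream miR-21 binding site, 2000 cells/well. Titrations up to approximately 40 uM, 48 hours; luciferase luminescence read.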
ALDH1A1 inh: qHTS Assay for Inhibitors of Aldehyde Dehydrogenase 1 (ALDH1A1); Purified ALDH1A1, NADH fluorescence, propionaldehyde substrate; Potency, µM (titrated, usually from 75.3 µM), without a hit: at the highest dose activity, negative = inhibition, most hits filed as inhibitors; 7.3% of 220,000 active; active means well fitted inhibition curve with a large enough effect, not every such curve was filed as active; inconclusive means small, poorly fitted or top-dose-only effect, or another doubt; inactive means no such curve, though single readings can be large or run the other way;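 further: potency means the concentration at half of the fitted maximal effect; plate controls were no enzyme wells and a reference inhibitor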
The depositor's hits bear a star; u = inconclusive; x = no result given; [ ] = another dose, or the depositor's remark. Rows were chosen to be rich in hits. Some 13% of all compounds tested hit in one or more screens of this group. Unless noted, the call rests on the fitted dose curve; in most records, active means well fitted curve in the direction sought with a large enough effect; inconclusive means small, poorly fitted or top-dose-only effect, or another doubt; inactive means no such curve, though single readings can be large; an effect the other way counts as inactive or inconclusive.

SMILES	KDM4E inh	Sfp inh	Lamin A splicing	G9a block	miR-21 act	ALDH1A1 inh
OCCNc1nc(Nc2ccc(O)cc2)nc2ccccc12	1%	-11%	x	u	7%	x
CCOc1ccc(NC(=O)CSc2ccc(-c3cccnc3)nn2)cc1	x	3%	x	17%	-1%	x
Cc1cc(=O)[nH]c(/N=C(\N)Nc2ccc(Oc3ccccc3)cc2)n1	-7%	14%	x	20%[12.7 µM]	-4%	x
CCCN1CCN(C(=S)Nc2ccc3nc(N4CCN(CC)CC4)cc(C)c3c2)CC1	u	12%	x	45µM*	-1%	-4%
Cc1ccc(NC(=O)c2cc3c(=O)[nH]c4ccccc4c3n2C)cc1F	x	x	x	-22%[59 µM]	-10%	x
COC(=O)c1cc(C)[nH]c2c(C)cc3nc4ccccc4c3c12	u	7%	x	31%[0.501 µM]	21%	-8%
COc1cccc(C2C(C#N)=C(N)Oc3cc(C)n(Cc4ccccn4)c(=O)c32)c1OC (stereo unspecified)	4%	11%	7%	-6%[2.33 µM]	1%	10%
C=CCn1c2ccccc2c2n[nH]c(=S)nc21	x	40µM*	x	10µM*	-12%	x
CO/N=C(/C(=O)N[C@@H]1C(=O)N2C(C(=O)O)=CCS[C@H]12)c1csc(N)n1	x	50µM*	x	u	x	x
COCCN(C(=S)Nc1ccc(C)cc1C)C(C)c1cccs1 (stereo unspecified)	3%	9%	x	-13%	-3%	-12%
COc1ccc(CCN2C(=O)CC(NNc3ccc([N+](=O)[O-])cc3)C2=O)cc1OC (stereo unspecified)	u	1%	1%[46 µM]	14µM*	-2%	10µM*
COc1ccc(CN2C(=O)/C(=C/c3ccc(-c4ccc(Cl)c(C(=O)O)c4)o3)SC2=S)cc1	12%	50µM*	x	32µM*	-2%	u
O=C(Nc1cc(F)ccc1F)C1CCN(C(=O)c2cnn(-c3ccccc3)c2-n2cccc2)CC1	x	x	x	-4%[59 µM]	8%	x
COCCn1c(-c2ccc(OC)cc2)nc2oc3cc(OC)ccc3c(=O)c2c1=O	u	16%	-1%	2%[12.7 µM]	-1%	u
Cc1nn2c(C)c(C(=O)NCc3ccco3)cnc2c1-c1ccccc1	x	x	10%[46 µM]	-20%[59 µM]	0%	x
Nc1ccccc1NC(=O)CCn1c(=S)[nH]c2ccccc2c1=O	x	11%	x	45µM*	-12%	x
CCOC(=O)c1nc(NCc2ccc(Cl)cc2)c2c(C)noc2n1	x	x	0%[46 µM]	-3%[59 µM]	1%	x
COc1cccc(CNC(=O)CN2C(=O)CCn3nc(-c4cn(C)c5ccccc45)cc32)c1OC	x	x	-6%[46 µM]	3%[59 µM]	-3%	x
Cc1nc(-c2ccc(-n3nncc3-c3ccco3)cc2)cs1	u	-11%	-10%[46 µM]	u	-16%	25µM*
Cc1ccc(-c2cc(C(=O)N3CCCC3)c3ccccc3n2)s1	x	-6%	x	20%	-40%	x
CC(C)C1C(c2ccccc2)NC(c2ccccc2)CC1(O)c1ccc(F)cc1 (stereo unspecified)	-4%	56µM*	x	x	u	x
CCc1ccc(NC(=O)CC2C(=O)OCCN2CC)cc1 (stereo unspecified)	x	x	x	1.8µM*	-6%	x
CCCN1C(=O)/C(=C/c2ccncc2)SC1=S	-9%	56µM*	3%	45µM*	0%	10µM*
CCc1cc(=O)oc2cc(OCc3nn[nH]n3)ccc12	20µM*	16%	10%	-7%[59 µM]	-3%	u
COc1ccc(S(=O)(=O)NCCSCc2ccco2)cc1OC	8%	28µM*	-10%	12%[12.7 µM]	-14%	u
SMILES	KDM4E inh	Sfp inh	Lamin A splicing	G9a block	miR-21 act	ALDH1A1 inh
CCc1cc2c(=O)c(-c3ccc4c(c3)OCCO4)c(C)oc2cc1OS(C)(=O)=O	5%	-15%	u	-3%[59 µM]	4%	4.5µM*
CCc1ccc(NC(=O)CC2C(=O)N(c3cccc(C)c3)C(=O)N2C2CC2)cc1 (stereo unspecified)	5%	14%	x	-29%	10%	11µM*
CCN(CC(=O)Nc1sc2c(c1C#N)CCC(C)C2)Cc1nc2ccccc2c(=O)[nH]1 (stereo unspecified)	-3%	-23%	x	u	-12%	25µM*
NC(=O)c1c(N)sc2c1CCCC2	u	25µM*	9%	2.5µM*	-14%	13µM*
COc1cc(OC)cc(C(=O)NC2CCN(Cc3nnnn3Cc3ccc(F)cc3)CC2)c1	2%	17%	u	3%	-15%	-12%
CC1CCN(CCCOc2ccc(Br)cc2Cl)CC1	u	-4%	x	16µM*	-17%	-4%
COc1ccc(Cn2c(-c3ccco3)nc3oc4ccccc4c(=O)c3c2=O)cc1	4%	8%	21%	u	-1%	-2%
Clc1ccc(Cc2nn3c(Cn4nnc5ccccc54)nnc3s2)cc1	4%	28µM*	-17%	u	2%	22µM*
COc1cc(C(=O)NNC(=O)c2ccco2)cc(OC)c1OC	x	23%	x	22%[59 µM]	5%	x
CC(C)(C)c1csc(NC(=O)c2cccnc2)n1	x	9%	x	20%[59 µM]	-14%	x
O=C1c2cccc(O)c2C(=O)c2c(O[C@@H]3O[C@H](CO)[C@@H](O)[C@H](O)[C@@H]3O)cccc21	x	x	x	x	x	9%[13.5 µM]
O=C(Nc1ccccc1C(=O)OCc1cc(=O)n2c3c(sc2n1)CCCC3)c1ccccc1	x	x	-4%[46 µM]	-3%[12.7 µM]	-5%	x
COc1ccc(Cn2cc3c(-c4ccc(F)cc4)nnc-3c3cc(OC)c(OC)cc32)cc1	u	-8%	-17%	34%[59 µM]	-15%	u
CCc1cccc(C)c1NC(=O)C(CC)n1ncn2c(cc3cc(C)ccc32)c1=O (stereo unspecified)	x	x	x	13%[59 µM]	-5%	x

Screening data from PubChem BioAssay.
